In ChEMBL document CHEMBL1961873, “Compounds: GSK PKIS; Assays: Nanosyn kinase panel” (2012) one finds inhibition data, which are given here for seven compounds.

Experiment [1] concerns the target Glycogen synthase kinase-3 beta (Homo sapiens) (UniProt P49841). The note with it: at 1 µM.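 Also: reported values are mean percent inhibition of GSK3B.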
Experiment [2] concerns the target Homeodomain-interacting protein kinase 1 (Homo sapiens) (UniProt Q86Z02). The conditions noted are these: at 0.1 µM.
The target is the same in experiment [3]. The note with it: at 1 µM.
Experiment [4] deals with T1, Homeodomain-interacting protein kinase 4 (Homo sapiens) (UniProt Q8NE63).
T1 sequence (whole entry): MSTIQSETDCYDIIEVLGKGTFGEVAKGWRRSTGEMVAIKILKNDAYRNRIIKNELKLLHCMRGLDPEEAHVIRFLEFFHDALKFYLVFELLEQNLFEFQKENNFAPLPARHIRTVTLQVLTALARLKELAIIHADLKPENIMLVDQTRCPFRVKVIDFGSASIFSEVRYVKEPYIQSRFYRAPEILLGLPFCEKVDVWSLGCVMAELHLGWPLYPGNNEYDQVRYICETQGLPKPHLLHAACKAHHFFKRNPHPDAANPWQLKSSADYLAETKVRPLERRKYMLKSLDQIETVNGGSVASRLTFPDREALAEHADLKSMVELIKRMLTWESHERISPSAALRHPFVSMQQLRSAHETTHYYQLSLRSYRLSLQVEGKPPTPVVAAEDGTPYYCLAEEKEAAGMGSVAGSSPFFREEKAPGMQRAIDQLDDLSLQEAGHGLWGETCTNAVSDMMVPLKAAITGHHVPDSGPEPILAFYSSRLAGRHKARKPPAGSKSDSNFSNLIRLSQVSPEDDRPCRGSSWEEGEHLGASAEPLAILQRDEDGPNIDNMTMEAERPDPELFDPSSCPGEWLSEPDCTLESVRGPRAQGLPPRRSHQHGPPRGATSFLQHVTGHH
The conditions noted are these: at 0.1 µM.

The target of experiment [5] is T1, Homeodomain-interacting protein kinase 4 (Homo sapiens). The note with it: at 1 µM.
In experiment [6] the target is Mitogen-activated protein kinase 9 (Homo sapiens) (UniProt P45984). The note with it: at 0.1 µM.
Chain of Mitogen-activated protein kinase 9 (Homo sapiens) (P45984 whole entry, looked up): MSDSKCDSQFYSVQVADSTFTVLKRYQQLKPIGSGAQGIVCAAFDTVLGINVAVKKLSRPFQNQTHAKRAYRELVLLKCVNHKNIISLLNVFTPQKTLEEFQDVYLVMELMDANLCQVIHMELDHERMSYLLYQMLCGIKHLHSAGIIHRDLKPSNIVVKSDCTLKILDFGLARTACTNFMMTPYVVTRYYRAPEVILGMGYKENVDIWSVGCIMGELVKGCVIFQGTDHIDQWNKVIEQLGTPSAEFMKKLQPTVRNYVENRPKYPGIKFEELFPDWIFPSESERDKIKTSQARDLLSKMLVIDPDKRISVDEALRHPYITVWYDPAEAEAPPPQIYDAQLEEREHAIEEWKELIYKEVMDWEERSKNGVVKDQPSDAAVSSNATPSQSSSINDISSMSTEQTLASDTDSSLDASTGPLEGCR
For experiment [7] the target is unchanged. The conditions noted are these: at 1 µM.
The target of experiment [8] is Mitogen-activated protein kinase 1 (Homo sapiens) (UniProt P28482). The conditions noted are these: at 0.1 µM.
Chain of Mitogen-activated protein kinase 1 (Homo sapiens) (P28482 whole entry): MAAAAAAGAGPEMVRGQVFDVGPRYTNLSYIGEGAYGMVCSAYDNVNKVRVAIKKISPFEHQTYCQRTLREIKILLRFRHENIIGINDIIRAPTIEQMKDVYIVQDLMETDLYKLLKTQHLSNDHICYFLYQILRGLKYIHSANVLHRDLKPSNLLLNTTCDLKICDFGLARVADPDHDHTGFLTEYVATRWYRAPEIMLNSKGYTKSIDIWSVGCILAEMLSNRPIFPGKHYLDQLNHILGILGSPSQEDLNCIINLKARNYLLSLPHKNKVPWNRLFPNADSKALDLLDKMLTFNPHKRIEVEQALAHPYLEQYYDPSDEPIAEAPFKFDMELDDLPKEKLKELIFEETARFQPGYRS
The target is the same in experiment [9]. The note with it: at 1 µM.
Experiment [10] concerns the target Mitogen-activated protein kinase 3 (Homo sapiens) (UniProt P27361). The note with it: at 0.1 µM.
Experiment [11] shares this target. The note with it: at 1 µM.
In experiment [12] the target is SRSF protein kinase 3 (Homo sapiens) (UniProt Q9UPE1). The conditions noted are these: at 0.1 µM.
Chain of SRSF protein kinase 3 (Homo sapiens) (Q9UPE1 whole entry): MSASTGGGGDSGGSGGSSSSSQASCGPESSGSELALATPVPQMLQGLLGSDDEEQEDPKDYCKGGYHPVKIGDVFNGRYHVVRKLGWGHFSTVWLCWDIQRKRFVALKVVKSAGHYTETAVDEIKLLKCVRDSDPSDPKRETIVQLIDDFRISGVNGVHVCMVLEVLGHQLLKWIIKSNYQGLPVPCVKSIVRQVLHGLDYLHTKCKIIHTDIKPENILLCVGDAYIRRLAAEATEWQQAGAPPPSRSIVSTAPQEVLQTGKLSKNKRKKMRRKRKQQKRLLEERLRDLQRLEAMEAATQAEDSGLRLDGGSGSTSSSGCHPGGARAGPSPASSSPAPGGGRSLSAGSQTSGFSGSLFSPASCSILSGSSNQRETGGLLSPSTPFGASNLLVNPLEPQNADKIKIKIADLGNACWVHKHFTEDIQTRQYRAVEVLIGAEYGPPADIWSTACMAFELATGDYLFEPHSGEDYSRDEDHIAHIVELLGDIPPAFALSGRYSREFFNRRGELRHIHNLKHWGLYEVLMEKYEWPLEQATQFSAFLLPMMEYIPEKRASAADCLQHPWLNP
Experiment [13] has the same target. The conditions noted are these: at 1 µM.
Experiment [14] concerns the target Mitogen-activated protein kinase 14 (Homo sapiens) (UniProt Q16539). The note with it: at 0.1 µM.
The target is the same in experiment [15]. The conditions noted are these: at 1 µM.
Experiment [16] addresses Mitogen-activated protein kinase 11 (Homo sapiens) (UniProt Q15759). The conditions noted are these: at 0.1 µM.
For experiment [17] the target is unchanged. The conditions noted are these: at 1 µM.
In experiment [18] the target is T2, Mitogen-activated protein kinase 13 (Homo sapiens) (UniProt O15264).
T2 sequence (whole entry): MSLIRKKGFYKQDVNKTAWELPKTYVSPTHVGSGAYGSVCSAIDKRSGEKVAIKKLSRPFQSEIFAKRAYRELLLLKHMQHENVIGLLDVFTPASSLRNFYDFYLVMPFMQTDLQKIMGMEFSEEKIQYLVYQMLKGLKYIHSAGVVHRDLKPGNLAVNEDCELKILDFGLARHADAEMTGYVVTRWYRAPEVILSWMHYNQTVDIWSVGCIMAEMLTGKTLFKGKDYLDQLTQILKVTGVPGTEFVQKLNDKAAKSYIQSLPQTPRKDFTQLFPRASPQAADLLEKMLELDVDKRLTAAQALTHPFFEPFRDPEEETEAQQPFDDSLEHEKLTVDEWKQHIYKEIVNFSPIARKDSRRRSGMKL
The conditions noted are these: at 0.1 µM.

Experiment [19] concerns the target T2, Mitogen-activated protein kinase 13 (Homo sapiens). The note with it: at 1 µM.
Experiment [20] concerns the target T3, Mitogen-activated protein kinase 12 (Homo sapiens) (UniProt P53778).
T3 sequence (whole entry): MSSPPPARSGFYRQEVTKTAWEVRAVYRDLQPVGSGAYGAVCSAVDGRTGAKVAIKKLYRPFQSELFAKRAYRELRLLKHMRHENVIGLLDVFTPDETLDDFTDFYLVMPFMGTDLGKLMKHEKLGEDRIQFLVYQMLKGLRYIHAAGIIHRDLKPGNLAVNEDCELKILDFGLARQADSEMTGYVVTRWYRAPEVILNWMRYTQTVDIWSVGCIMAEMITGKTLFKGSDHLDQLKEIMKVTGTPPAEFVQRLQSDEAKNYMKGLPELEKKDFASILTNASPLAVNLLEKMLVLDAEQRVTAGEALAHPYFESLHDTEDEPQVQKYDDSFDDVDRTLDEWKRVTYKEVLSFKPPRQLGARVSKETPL
The note with it: at 0.1 µM.

For orientation: inhibition means the relative decrease from the control value, in per cent.

Chain of Glycogen synthase kinase-3 beta (Homo sapiens) (P49841 whole entry, looked up): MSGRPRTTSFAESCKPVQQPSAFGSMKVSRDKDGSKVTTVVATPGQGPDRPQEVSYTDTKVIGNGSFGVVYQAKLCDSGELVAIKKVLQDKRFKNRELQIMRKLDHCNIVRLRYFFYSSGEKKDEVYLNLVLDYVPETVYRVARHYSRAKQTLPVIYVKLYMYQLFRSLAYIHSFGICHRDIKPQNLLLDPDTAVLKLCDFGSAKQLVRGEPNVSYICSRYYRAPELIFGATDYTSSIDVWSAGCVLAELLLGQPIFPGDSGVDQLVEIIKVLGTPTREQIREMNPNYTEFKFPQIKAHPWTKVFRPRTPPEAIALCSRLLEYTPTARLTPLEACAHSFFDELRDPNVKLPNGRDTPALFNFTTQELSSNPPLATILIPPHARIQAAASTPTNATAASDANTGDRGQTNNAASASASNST
Chain of Homeodomain-interacting protein kinase 1 (Homo sapiens) (Q86Z02 whole entry, looked up): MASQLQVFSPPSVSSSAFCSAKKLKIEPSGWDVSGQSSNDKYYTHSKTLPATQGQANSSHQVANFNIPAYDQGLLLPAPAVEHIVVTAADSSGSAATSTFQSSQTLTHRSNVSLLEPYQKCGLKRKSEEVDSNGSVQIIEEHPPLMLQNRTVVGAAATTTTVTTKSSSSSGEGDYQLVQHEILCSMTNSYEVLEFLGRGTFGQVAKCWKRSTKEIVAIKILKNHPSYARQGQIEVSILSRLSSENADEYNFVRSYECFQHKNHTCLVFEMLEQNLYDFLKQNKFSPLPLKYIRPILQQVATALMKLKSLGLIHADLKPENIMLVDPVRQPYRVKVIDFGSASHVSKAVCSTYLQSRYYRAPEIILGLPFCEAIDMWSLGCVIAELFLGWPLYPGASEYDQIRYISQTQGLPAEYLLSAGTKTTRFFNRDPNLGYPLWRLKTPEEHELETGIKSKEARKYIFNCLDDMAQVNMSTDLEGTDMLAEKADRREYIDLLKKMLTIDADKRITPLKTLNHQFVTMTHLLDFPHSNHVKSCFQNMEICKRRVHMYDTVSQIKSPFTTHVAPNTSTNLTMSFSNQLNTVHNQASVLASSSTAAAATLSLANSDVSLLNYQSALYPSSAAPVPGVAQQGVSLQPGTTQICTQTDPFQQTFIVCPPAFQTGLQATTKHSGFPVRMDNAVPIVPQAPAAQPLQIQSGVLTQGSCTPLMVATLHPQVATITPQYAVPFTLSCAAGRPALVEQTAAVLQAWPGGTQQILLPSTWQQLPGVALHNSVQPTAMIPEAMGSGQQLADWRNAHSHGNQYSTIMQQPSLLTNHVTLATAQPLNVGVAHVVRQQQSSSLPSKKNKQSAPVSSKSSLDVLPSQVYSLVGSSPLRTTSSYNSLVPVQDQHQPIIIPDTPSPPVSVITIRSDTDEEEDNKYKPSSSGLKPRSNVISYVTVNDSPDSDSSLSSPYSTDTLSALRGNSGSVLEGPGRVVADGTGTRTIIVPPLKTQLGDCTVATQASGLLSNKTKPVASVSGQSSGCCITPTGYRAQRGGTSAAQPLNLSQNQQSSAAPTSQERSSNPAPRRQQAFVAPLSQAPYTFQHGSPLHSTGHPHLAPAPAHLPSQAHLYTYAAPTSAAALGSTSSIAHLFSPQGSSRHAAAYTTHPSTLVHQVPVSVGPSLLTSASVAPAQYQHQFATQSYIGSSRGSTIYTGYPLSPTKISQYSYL
Chain of Mitogen-activated protein kinase 14 (Homo sapiens) (Q16539 whole entry): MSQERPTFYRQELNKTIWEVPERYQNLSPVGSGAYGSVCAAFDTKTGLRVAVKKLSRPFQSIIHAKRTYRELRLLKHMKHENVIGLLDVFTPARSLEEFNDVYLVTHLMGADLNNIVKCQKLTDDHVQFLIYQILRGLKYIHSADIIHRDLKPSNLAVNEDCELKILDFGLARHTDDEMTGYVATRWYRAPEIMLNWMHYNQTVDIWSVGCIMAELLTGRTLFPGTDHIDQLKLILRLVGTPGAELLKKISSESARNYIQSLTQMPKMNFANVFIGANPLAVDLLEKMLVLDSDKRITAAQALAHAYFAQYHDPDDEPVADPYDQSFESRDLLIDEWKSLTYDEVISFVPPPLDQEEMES
Chain of Mitogen-activated protein kinase 11 (Homo sapiens) (Q15759 whole entry): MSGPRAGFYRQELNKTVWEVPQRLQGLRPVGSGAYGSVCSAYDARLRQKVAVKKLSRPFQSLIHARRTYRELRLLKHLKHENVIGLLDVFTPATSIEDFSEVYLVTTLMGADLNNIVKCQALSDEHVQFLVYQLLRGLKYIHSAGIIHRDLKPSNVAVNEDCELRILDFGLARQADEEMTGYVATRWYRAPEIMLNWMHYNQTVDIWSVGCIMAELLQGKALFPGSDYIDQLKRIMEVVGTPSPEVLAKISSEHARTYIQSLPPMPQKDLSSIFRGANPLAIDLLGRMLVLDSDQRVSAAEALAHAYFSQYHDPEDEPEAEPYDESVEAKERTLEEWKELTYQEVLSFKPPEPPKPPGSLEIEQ
Chain of Mitogen-activated protein kinase 3 (Homo sapiens) (P27361 whole entry): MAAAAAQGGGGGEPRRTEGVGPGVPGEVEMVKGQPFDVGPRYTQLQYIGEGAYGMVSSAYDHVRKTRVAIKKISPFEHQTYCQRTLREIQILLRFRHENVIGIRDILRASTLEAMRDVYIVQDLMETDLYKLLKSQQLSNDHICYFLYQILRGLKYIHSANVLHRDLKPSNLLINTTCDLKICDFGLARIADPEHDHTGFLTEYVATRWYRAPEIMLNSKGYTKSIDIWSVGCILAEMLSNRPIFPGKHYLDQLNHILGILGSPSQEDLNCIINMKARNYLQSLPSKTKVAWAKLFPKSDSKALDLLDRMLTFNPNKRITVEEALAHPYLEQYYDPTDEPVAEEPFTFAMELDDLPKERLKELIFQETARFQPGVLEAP

On to `CCn1c(-c2nonc2N)nc2c(N3CCCC3)nccc21`, for which the inhibition is 3.59% in experiment [1]; -0.15% in experiment [2]; 6.29% in [3]; -0.26% in [4]; 2.71% in experiment [5]; -4.08% in [6]. Besides, the inhibition in experiment [7] is -4.92%; in [8], -2.76%; in experiment [9], -3.21%; in [10] it was 0.68%; in experiment [11], 1.82%; in experiment [12], 0.04%. The inhibition is -1.21% in experiment [13]; 1.24% in [14]; -3.47% in experiment [15]; 0.58% in experiment [16]; 2.54% in [17]; -0.53% in experiment [18]. Further, the inhibition is -1.01% in experiment [19] and 0.01% in [20].
For the compound `COc1ccc2cc(-c3c(-c4ccncc4)nc(-c4ccc([S+](C)[O-])cc4)n3C)ccc2c1` (stereo not drawn), the inhibition is 9.29% in experiment [1]; -1.81% in [2]; 1.99% in experiment [3]; 0.14% in experiment [4]; -0.51% in [5]; 1.55% in [6]. For the same compound, the inhibition in experiment [7] was 4.27%; in experiment [8], 1.94%; in experiment [9] it was 2.54%; in [10] it was 4.68%; in [11], 0.18%; in [12] it was -1.39%. In addition, the inhibition in experiment [13] was -1.03%; in experiment [14], 1.72%; in experiment [15], 8.34%; in [16], 3.87%; in experiment [17], 7.24%; in experiment [18], -1.65%. The inhibition in [19] came out at 3.19%; in experiment [20], 2.2%.
As for `O=C1Nc2ccc(C(=O)c3ccco3)cc2C1=Cc1cc(Cl)c(O)c(Cl)c1`, the inhibition in experiment [1] turned out to be 75.8%; in experiment [2], 14%; in [3] it was 54.1%; in experiment [4] it was 4.69%; in [5], 32.9%; in experiment [6], 2.31%. Also, the inhibition was 6.22% in [7]; 2.44% in experiment [8]; 4.55% in experiment [9]; 1.44% in experiment [10]; 3.14% in experiment [11]; -3.06% in experiment [12]. Besides, the inhibition came out at 0.75% in [13]; 2.28% in experiment [14]; 6.71% in experiment [15]; 1.71% in [16]; 3.75% in [17]; 0.88% in [18]. For the same compound, the inhibition in experiment [19] turned out to be 2.9%; in experiment [20] it was 0.31%.
As for `COc1cc(C=NNc2ncnc3c2cnn3-c2ccccc2)ccc1O`, the inhibition in experiment [1] came out at 78.1%; in experiment [2], 3.83%; in experiment [3], 28.3%; in experiment [4], 10.8%; in [5], 39.6%; in [6], 2.12%. Further, the inhibition in experiment [7] came to 6.67%; in experiment [8], 2.39%; in experiment [9] it was 2.08%; in experiment [10] it was 1.28%; in [11] it was 1.84%; in experiment [12], 2.22%. The inhibition in experiment [13] stood at 4.19%; in [14], 4.51%; in experiment [15], 10.7%; in experiment [16], 3.59%; in experiment [17] it was 9.09%; in experiment [18], 3.08%. In addition, the inhibition in [19] came to 7.17%; in experiment [20] it was 1.85%.
For `O=C1NC(=O)C(c2ccccc2Cl)=C1Nc1cccc(O)c1`, the inhibition in [2] amounted to 1.81%; in experiment [3], 7.57%; in [4] it was 0.96%; in experiment [5] it was 3.38%; in experiment [6] it was 2.21%; in [7] it was 2.41%. Besides, the inhibition in [8] was 2.64%; in experiment [9] it was 2.43%; in experiment [10], 2.98%; in experiment [11], 1.29%; in experiment [12] it was 1.93%; in experiment [13], 4.52%. The inhibition in experiment [14] is 2.48%; in experiment [15] it was 4.36%; in experiment [16], 2.37%; in experiment [17], 0.91%; in experiment [18] it was 1.98%; in [19] it was 4.14%. Besides, in [20], the inhibition was 5.33%.
For the compound `NC(=O)c1cccc(Nc2nccc(Nc3cccc4[nH]ncc34)n2)c1`, the inhibition in experiment [1] is 35%; in experiment [2], 1.13%; in experiment [3], 7.88%; in experiment [4], 3.21%; in experiment [5], 21.2%; in experiment [6] it was -6.25%. For the same compound, the inhibition in experiment [7] is 4.55%; in experiment [8] it was -3.75%; in experiment [9], -0.34%; in experiment [10], -3.05%; in experiment [11], 1.82%; in experiment [12], 0.19%. Also, the inhibition in experiment [13] was 3.95%; in experiment [14] it was 4.23%; in experiment [15], 2.87%; in [16], -1.99%; in [17], 3.32%; in [18], -0.37%. Besides, the inhibition in experiment [19] is 1.26%; in [20], -1.53%.
For `O=C1NC(=O)C(N2CCc3ccccc32)=C1c1ccc(Cl)cc1`, the inhibition was 0.01% in experiment [2]; 1.33% in experiment [3]; -0.41% in [4]; 2.92% in experiment [5]; 3.51% in [6]; 5.32% in [7]. Further, the inhibition in experiment [8] was 3.12%; in [9] it was 5.91%; in experiment [10], 5.26%; in experiment [11] it was 2.62%; in experiment [12] it was 1.04%; in experiment [13], -0.52%. Further, the inhibition in experiment [14] worked out at 3.97%; in experiment [15], 8.43%; in experiment [16], 5.07%; in experiment [17], 4.84%; in experiment [18], 1.06%; in [19], 5.95%. The inhibition in experiment [20] was 3.98%.
